Bioassay records: PubChem BioAssay, National Center for Advancing Translational Sciences (NCATS)
Only some compounds are listed: those with a hit (about 10% of all), similar ones and a draw of the others.
MmCpn inh – M. maripaludis TRiC chaperonin inhibition; purified Mm-Cpn ATPase, ADP Transcreener TR-FRET; Potency, µM (doses to about 76.9 µM), inactives show at the highest dose activity, negative = inhibition, hits mostly inhibitors; 330,000 tested, 0.031% active; further: potency means the concentration at half of the fitted maximal effect; nearly all actives have a fitted effect of over 80% in size
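25 nM Mm-CPN + cpd, 10 min 37°C; + 10 uM ATP, 30 min 37°C; buffer 30 mM Tris pH 7.4, 100 mM KCl, 5 mM MgCl2, 1 mM DTT; Transcreener ADP HTRF detection 30 min RT.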
Sfp PPTase inh – Sfp phosphopantetheinyl transferase inhibition; Q9F4F7; Biochemical Sfp PPTase activity, qHTS; Potency, µM, for the others: largest response in the series, negative = inhibition, hits mostly inhibitors; 310,000 tested, 3.5% active; AID 1490;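 further: the enzyme is Sfp with the accession as filed and its product quenches rhodamine fluorescence; potency means the concentration at half of the fitted maximal effect; 0% = enzyme reaction without inhibitor and -100% = no enzyme wells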
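After 15 min at room temperature with compound, 15 nM Sfp received 5 uM rhodamine-CoA plus 12.5 uM BHQ-2-ybbR (50 mM Hepes pH 7.6, 10 mM MgCl2). Rate came from the fluorescence difference over 30 min, ex 525/em 598 nm.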
PLK1 PBD inh – PLK1 (human) polo-box domain binding inhibition; P53350; Plk1 PBD binding of FITC phosphopeptide, fluorescence polarization; Potency, µM, inactives show max response, negative = inhibition, usual class: inhibitors; 360,000 tested, 2.8% active; further: potency means the concentration at half of the fitted maximal effect; series mostly up to about 57 µM; nearly all actives have a fitted effect of over 65% in size
VDR inhibitor – inhibitors of human vitamin D receptor | P11473 | VDR-SRC2-3 peptide fluorescence polarization, 2 h | Potency, µM, without a hit: max response, negative = inhibition, usual class: inhibitors | 400,000 tested, 0.93% active; further: potency means the concentration at half of the fitted maximal effect
Target sequence (P11473 whole entry, looked up): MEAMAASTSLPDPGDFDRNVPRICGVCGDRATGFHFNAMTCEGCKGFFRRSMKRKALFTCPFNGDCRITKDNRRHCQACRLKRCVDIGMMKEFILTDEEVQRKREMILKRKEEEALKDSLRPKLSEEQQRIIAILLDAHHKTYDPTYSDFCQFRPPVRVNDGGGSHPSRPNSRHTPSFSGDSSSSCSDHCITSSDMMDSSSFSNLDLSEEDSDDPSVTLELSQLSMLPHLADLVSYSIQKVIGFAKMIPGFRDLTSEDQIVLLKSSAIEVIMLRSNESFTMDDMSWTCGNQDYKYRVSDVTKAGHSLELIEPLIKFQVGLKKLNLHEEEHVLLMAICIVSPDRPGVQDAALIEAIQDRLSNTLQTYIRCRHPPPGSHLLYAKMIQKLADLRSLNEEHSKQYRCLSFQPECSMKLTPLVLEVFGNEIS
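Compounds are added to VDR with labelled SRC2-3 coactivator peptide and held 2 h at room temperature. Inhibition of the VDR–peptide interaction is then read as a change in fluorescence polarization.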
CCT modulator – cytosolic chaperonin activity modulation; purified chaperonin ATPase assay, HTRF ADP detection, 30 min; activity change, % (no concentration beside the values), hits read low; 360,000 tested, 0.3% active; AID 651819; in the data active means activity change below about -30%
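TRiC (40 or 20 nM final, by batch activity) in 30 mM Tris pH 7.4, 100 mM KCl, 5 mM MgCl2, 1 mM DTT was treated with compound at 76 uM single dose, then 10 uM ATP, 30 min at 37 °C. ADP was read by HTRF Transcreener.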
G9a inh – inhibitors of human histone lysine methyltransferase G9a | Q96KQ7 | G9a H3K9 monomethylation, AlphaScreen, 2 h | Potency, µM (highest dose often 102 µM), without a hit: top-dose activity, negative = inhibition, actives largely listed as inhibitors | 350,000 tested, 8.8% active; further: potency means the concentration at half of the fitted maximal effect; nearly all actives have a fitted effect of over 75% in size
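Using a bead-based AlphaScreen, monomethylated H3K9 product from 2 h room-temperature reactions (G9a 20 nM, peptide 500 nM, SAM 20 uM) was detected with 0.5 ug/mL rabbit anti-H3K9me1 antibody.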
An asterisk follows results filed as active; [ ] = dose if it differs, or a comment. Unless noted, the call rests on the fitted dose curve; in most records, active means well fitted curve in the direction sought with a large enough effect; inconclusive means small, poorly fitted or top-dose-only effect, or another doubt; inactive means no such curve, though single readings can be large; an effect the other way counts as inactive or inconclusive. Unless noted, on the % scale 0 is the no-effect control and ±100 the full control effect.

For COc1ccccc1C(=O)N(Cc1ccco1)Cc1ccccc1F the results were VDR inhibitor 1% and G9a inh -23%[59 µM].
`COC(=O)/C=C\c1cc(O)ccc1O` gave Sfp PPTase inh 50µM* and VDR inhibitor inconclusive.
COc1ccc(C(=O)Nc2ccccc2C(=O)NC(Cc2c[nH]c3ccccc23)C(=O)O)cc1 (stereo unspecified) was read as MmCpn inh 1%, Sfp PPTase inh -26%, PLK1 PBD inh 24µM*, VDR inhibitor -9%, CCT modulator -4 and G9a inh inconclusive.
O=C(N/N=C/c1ccc(-c2ccccc2[N+](=O)[O-])o1)c1cccnc1 was read as MmCpn inh -2%, Sfp PPTase inh -6%, PLK1 PBD inh inconclusive, VDR inhibitor inconclusive, CCT modulator 1 and G9a inh -43%[12.7 µM].
Screening CN(C(=O)CC1C(=O)NCCN1Cc1ccccc1C(F)(F)F)C1CCOCC1 (stereo unspecified) returned MmCpn inh -2%, Sfp PPTase inh 12%, PLK1 PBD inh 11µM*, VDR inhibitor inconclusive, CCT modulator 0 and G9a inh -3%[0.501 µM].
`COc1cccc(C2=NOC(C(=O)NCc3ccccn3)C2)c1` (stereo unspecified) gave MmCpn inh 1%, Sfp PPTase inh 13%, PLK1 PBD inh 0%, VDR inhibitor 7%, CCT modulator -2 and G9a inh 41%.
COC(=O)c1c(C)[nH]c(/C=N/Nc2ccccc2)c1C was read as MmCpn inh 0%, Sfp PPTase inh -3%, PLK1 PBD inh -29%, VDR inhibitor 17%, CCT modulator -1 and G9a inh 25µM*.
`COc1ccc(N=C2C(=O)Nc3c(C)cccc32)cc1` gave MmCpn inh 1%, Sfp PPTase inh 9%, PLK1 PBD inh -10%, VDR inhibitor -10%, CCT modulator 0 and G9a inh 50µM*.
O=C(/C=C/Nc1ccccc1)c1ccccc1 was read as MmCpn inh -1%, Sfp PPTase inh 1%, PLK1 PBD inh 2%, VDR inhibitor -6%, CCT modulator 0 and G9a inh 11%[0.501 µM].
Screening Fc1ccc(-c2[nH]ncc2CN2CCN(c3ccc(F)cc3)CC2)cc1 returned MmCpn inh -2%, Sfp PPTase inh 16%, PLK1 PBD inh 5%, VDR inhibitor -3%, CCT modulator 1 and G9a inh inconclusive.
For Cc1ccc2[nH]c(=O)c(C(c3nnnn3C3CCCC3)N3CCCc4ccccc43)cc2c1 (stereo unspecified) the results were MmCpn inh -3%, Sfp PPTase inh 8.9µM*, PLK1 PBD inh -4%, VDR inhibitor -10%, CCT modulator 0 and G9a inh inconclusive.
`Cc1ccc(-c2nc(NC(=O)CSc3nnc4scc(-c5ccccc5)n34)ns2)cc1` gave MmCpn inh -19%, Sfp PPTase inh 35µM*, PLK1 PBD inh inconclusive, VDR inhibitor -14%, CCT modulator 2 and G9a inh inconclusive.
`COCCn1c(NC(=S)NC(=O)C2CC2)cc(=O)[nH]c1=O` gave MmCpn inh 0%, Sfp PPTase inh 22µM*, PLK1 PBD inh inconclusive, VDR inhibitor inconclusive, CCT modulator 5 and G9a inh inconclusive.
For S=C1SCN(Cc2cccnc2)CN1Cc1cccnc1 the results were MmCpn inh 0%, Sfp PPTase inh 14µM*, PLK1 PBD inh 0%, VDR inhibitor -10%, CCT modulator 0 and G9a inh inconclusive.
Cc1ccc(CNC(=O)C(=O)NCC(c2ccco2)S(=O)(=O)c2ccc(C)cc2)cc1 (stereo unspecified) was read as VDR inhibitor 12% and G9a inh -5%[59 µM].
`O=C(CCS(=O)(=O)c1ccc2c(c1)NC(=O)CS2)NCCc1ccc(Cl)cc1` gave MmCpn inh 1%, Sfp PPTase inh 12%, PLK1 PBD inh 17µM*, VDR inhibitor inconclusive, CCT modulator -1 and G9a inh 10%.
Cc1ccc(O)c(N/C=C/C(=O)c2ccc(F)cc2)c1 was read as MmCpn inh -18%, Sfp PPTase inh 0%, PLK1 PBD inh 15%, VDR inhibitor 16%, CCT modulator 1 and G9a inh 35µM*.
